These results are taken from PubChem BioAssay (Tox21).

Results filed as inconclusive are left out. Values without a mark were called inactive. The source made the active and inactive calls. Calls follow the shape of the dose curve; as a rule, active = well fitted cell-killing curve with a large enough effect in the repeat runs; inconclusive = weak or mixed curves, or effect the other way; inactive = flat fitted curve, though single readings scatter.

A short description of assay [1]: cAMP Responsive Elements (CRE) small molecule antagonists, cell-based qHTS assay: qHTS cell viability counter screen (AID 2060913). Also: nearly all actives have a fitted effect of over 40% in size. Also: potency is read from the fitted curve at half-maximal effect. In outline:
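HEK293T CRE-bla, 2,000 cells/well, 18 h preincubation; cpd in DMSO + NKH477 0.25 uM final, 3 h 37 C/5% CO2; LiveBLAzer 2 h RT, then CellTiter-Glo 30 min RT, luminescence.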
Background: Quantitative high-throughput screening tests each substance at several concentrations.

The nature of assay [2]: cAMP Responsive Elements (CRE) small molecule agonists, cell-based qHTS assay: qHTS cell viability counter screen (AID 2060914). Also: nearly all actives have a fitted effect of over 50% in size. The method, boiled down:
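In the same wells as the reporter read, viability of CRE-bla HEK 293T cells was quantified by CellTiter-Glo luminescence after a 3 h compound exposure.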
% is scaled to controls: 0 for no effect and ±100 for the full control effect.

Consider `Oc1cc(Cl)cc(Cl)c1Cl`, for which, in assay [1], the Potency was 55.8 µM (active). In addition, the Potency entry in assay [2] is “inactive”.
Consider `Oc1cccc(O)c1`, for which the Potency entry in assay [1] and in assay [2] was “inactive” each time.
With `Cc1ccc(C(C)C)cc1`, the Potency result in assay [1] and in assay [2] was “inactive” in each case.
As to `CCN(CC)c1ccc2c(C)cc(=O)oc2c1`, the Potency entry in assay [1] and in assay [2] was “inactive” in each case.
As for `Cc1nc2ccccc2n1Cc1ccc(Cl)cc1`, the Potency result in assay [1] and in assay [2] was “inactive” in each case.
As for `CN(C)CCCN1c2ccccc2CCc2ccccc21`, the Potency result in assay [1] and in assay [2] was “inactive” throughout.
For `CC(=O)[C@@]1(O)CC[C@H]2[C@@H]3C[C@H](C)C4=CC(=O)CC[C@]4(C)[C@H]3CC[C@@]21C`, the Potency entry in assay [1] and in assay [2] was “inactive” throughout.
In the case of `COC(C)(C)OC`, the Potency entry in assay [1] and in assay [2] was “inactive” in each case.
As to `NCCCCCCN`, the Potency result in assay [1] and in assay [2] was “inactive” in each case.
In the case of `CNC(=O)Oc1ccc2c(c1)[C@]1(C)CCN(C)[C@@H]1N2C`, the Potency entry in assay [1] and in assay [2] was “inactive” throughout.
As to `O=C(O)CCCc1ccccc1`, the Potency entry in assay [1] and in assay [2] was “inactive” throughout.
For `Cc1ccc(-c2cc(C(F)(F)F)nn2-c2ccc(S(N)(=O)=O)cc2)cc1`, the Potency entry in assay [1] and in assay [2] was “inactive” each time.
For the compound `CN1Cc2cc(C(=O)N3CCC(C4CCNCC4)CC3)ccc2NC(CC(=O)O)C1=O` (stereo not given), the Potency result in assay [1] and in assay [2] was “inactive” each time.
Regarding `O=C1c2cccc3c2[C@H](CCC3)CN1[C@@H]1CN2CCC1CC2`, the Potency result in assay [1] and in assay [2] was “inactive” each time.
For `CCCCCCCCCCCCCC(=O)OCC`, the Potency result in assay [1] and in assay [2] was “inactive” in each case.
`Cc1ccc(C=O)cc1C`: the Potency entry in assay [1] and in assay [2] was “inactive” each time.
Regarding `Cc1cc(C(C)(C)C)c(O)c(C)c1Cn1c(=O)n(Cc2c(C)cc(C(C)(C)C)c(O)c2C)c(=O)n(Cc2c(C)cc(C(C)(C)C)c(O)c2C)c1=O`, the Potency result in assay [1] and in assay [2] was “inactive” each time.
As for `c1ccc2sc(SN3CCOCC3)nc2c1`, the Potency result in assay [1] and in assay [2] was “inactive” throughout.
For the compound `COc1cc(/C=C/C(N)=O)cc(OC)c1OC`, the Potency entry in assay [1] and in assay [2] was “inactive” throughout.
Consider `C[N+](C)(CCOc1ccccc1)Cc1cccs1`, for which the Potency result in assay [1] and in assay [2] was “inactive” in each case.
As for `CC(=O)NC(=O)c1ccccc1O`, the Potency result in assay [1] and in assay [2] was “inactive” each time.
Consider `CC(C)[C@H]1CC[C@H](C)C[C@@H]1O`, for which the Potency result in assay [1] and in assay [2] was “inactive” in each case.
For the compound `Cc1ccc([N+](=O)[O-])c(N)c1`, the Potency entry in assay [1] and in assay [2] was “inactive” in each case.
Turning to `OCC#CCO`, the Potency entry in assay [1] and in assay [2] was “inactive” in each case.
As for `C/C(=C\C(C)CC(C)CC(C)C)C1CC(=O)OC1=O` (stereo not given), the Potency result in assay [1] and in assay [2] was “inactive” each time.
`C=C1CC[C@H](O)CC1=C/C=C1\CCC[C@]2(C)[C@@H]([C@H](C)/C=C/[C@H](C)C(C)C)CC[C@@H]12`: the Potency entry in assay [1] and in assay [2] was “inactive” in each case.
`Nc1ccc2c(S(=O)(=O)O)cccc2c1S(=O)(=O)O`: the Potency result in assay [1] and in assay [2] was “inactive” in each case.
For the compound `Nc1ccc(C(=O)N2CC3CC(CN(Cc4ccccc4)C3)C2)cc1`, the Potency result in assay [1] and in assay [2] was “inactive” each time.
In the case of `CC(C)=CCCC(C)CCO` (stereo not given), the Potency result in assay [1] and in assay [2] was “inactive” throughout.
Consider `CNC(=O)[C@H]1O[C@@H](n2cnc3c(NCc4cc(Cl)ccc4OCc4cc(C)no4)ncnc32)[C@H](O)[C@@H]1N`, for which the Potency entry in assay [1] and in assay [2] was “inactive” throughout.
As to `CN(C[C@@H](CC[N+]12CCC(C3CCCCC3)(CC1)CC2)c1ccc(Cl)c(Cl)c1)C(=O)c1cc(C(F)(F)F)cc(C(F)(F)F)c1`, in assay [1], the Potency was 54.5 µM (active). Also, the Potency entry in assay [2] was “inactive”.
For `Nc1ncnc2nc[nH]c12`, the Potency result in assay [1] and in assay [2] was “inactive” throughout.
`O=S(=O)(O)CCO`: the Potency result in assay [1] and in assay [2] was “inactive” throughout.
Regarding `CO/N=C(/C(=O)N[C@@H]1C(=O)N2C(C(=O)O)=C(COC(N)=O)CS[C@H]12)c1ccco1`, the Potency result in assay [1] and in assay [2] was “inactive” each time.
As for `CCC(C)COC(=O)CC(C)C` (stereo not given), the Potency result in assay [1] and in assay [2] was “inactive” in each case.
For the compound `OC[C@@H](O)[C@@H](O)[C@H](O)[C@@H](O)CO`, the Potency result in assay [1] and in assay [2] was “inactive” throughout.
On to `CCCCC[Si](OCC)(OCC)OCC`, for which the Potency result in assay [1] and in assay [2] was “inactive” throughout.
Take `Cc1nc2ccccc2s1`: the Potency result in assay [1] and in assay [2] was “inactive” in each case.
With `CCCCCCCCC(=O)OCC`, the Potency result in assay [1] and in assay [2] was “inactive” in each case.
Turning to `O=CO`, the viability change, negative = cytotoxic in assay [1] is -5.83% [at 8.39 µM]. Further, the activity change, negative = cytotoxicity in assay [2] is -4.64% [at 8.39 µM].
Take `CCCCCCCC/C=C\CCCCCCCC(=O)NCc1ccc(O)c(OC)c1`: the Potency result in assay [1] and in assay [2] was “inactive” each time.
`CC(=O)Oc1ccc(C(=C2CCCCC2)c2ccc(OC(C)=O)cc2)cc1`: the Potency result in assay [1] and in assay [2] was “inactive” in each case.
For the compound `CCCCCCCCCCO[C@@H]1O[C@H](CO)[C@@H](O)[C@H](O)[C@H]1O`, the Potency result in assay [1] and in assay [2] was “inactive” throughout.
For `CC(CCO)CCCC(C)(C)O` (stereo not given), the Potency result in assay [1] and in assay [2] was “inactive” throughout.
In the case of `CC(C)(c1cc(Br)c(O)c(Br)c1)c1cc(Br)c(O)c(Br)c1`, the Potency entry in assay [1] and in assay [2] was “inactive” each time.
Consider `Cc1ncc(CO)c(C=O)c1O`, for which the Potency result in assay [1] and in assay [2] was “inactive” in each case.
On to `Cc1cc(C)c(S(=O)(=O)O)cc1N=Nc1cc(S(=O)(=O)O)c2ccccc2c1O`, for which the Potency result in assay [1] and in assay [2] was “inactive” each time.
Regarding `Oc1ccc(N=Nc2ccccc2)cc1`, the Potency entry in assay [1] and in assay [2] was “inactive” throughout.
Consider `CCO[Si](CCCSSSSCCC[Si](OCC)(OCC)OCC)(OCC)OCC`, for which the Potency result in assay [1] and in assay [2] was “inactive” throughout.
As to `CO[C@@H]1[C@@H](OC(N)=O)[C@@H](O)[C@H](Oc2ccc3c(O)c(NC(=O)c4ccc(O)c(CC=C(C)C)c4)c(=O)oc3c2C)OC1(C)C`, the Potency entry in assay [1] and in assay [2] was “inactive” throughout.
